Reference: PubChem BioAssay (EPA / NIEHS)
The source made the active and inactive calls. Rule for the calls: active = hit-call score of the fitted dose curve at least 0.9, where 1 is the maximum; inactive = score below 0.9.

Experiments:
[1] = ATG_CRE_CIS: Attagene CIS-FACTORIAL HepG2 Assay for human cAMP Responsive Element (CRE) binding protein 3 (AID 2282926); conditions: HepG2 CRE cis-reporter, Attagene multiplexed mRNA; actives raise or lower the signal
Method in brief: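 Induced reporter mRNA from a CRE cis element, measured in HepG2 among many multiplexed units at 24 h. Detection used RT-PCR plus capillary electrophoresis of fluorescent fragments; DMSO served as negative control.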

[2] = biological target: CCAAT/enhancer-binding protein beta (Homo sapiens) (UniProt P17676); assay: ATG_C_EBP_CIS: Attagene CIS-FACTORIAL HepG2 Assay for human CCAAT/Enhancer Binding Protein (C/EBP) beta (AID 2282927); conditions: HepG2 Attagene cis-factorial transcription factor reporter; actives raise or lower the signal
Chain of CCAAT/enhancer-binding protein beta (Homo sapiens) (P17676 whole entry, looked up): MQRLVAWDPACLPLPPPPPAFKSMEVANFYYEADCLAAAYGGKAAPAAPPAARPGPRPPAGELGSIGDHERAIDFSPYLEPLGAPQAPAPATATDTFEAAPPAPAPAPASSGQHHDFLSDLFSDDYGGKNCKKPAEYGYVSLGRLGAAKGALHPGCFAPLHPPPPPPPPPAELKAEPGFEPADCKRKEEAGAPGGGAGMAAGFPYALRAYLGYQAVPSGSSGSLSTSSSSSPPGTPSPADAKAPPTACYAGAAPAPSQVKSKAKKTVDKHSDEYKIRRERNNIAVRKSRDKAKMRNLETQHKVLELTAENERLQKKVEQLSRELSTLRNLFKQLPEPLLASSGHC
Method in brief: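 Transiently transfected HepG2 (MRTU library, endogenous TF-driven promoters); 24 h dosing; total RNA → oligo(dT) RT → PCR → 6-FAM primer extension → HpaI digest → CE; fit bidirectionally vs DMSO.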

[3] = ATG_CMV_CIS: Attagene CIS-FACTORIAL HepG2 Assay for human CMV (Internal Marker) (AID 2282928); conditions: HepG2 CMV promoter reporter, transcription factor profiling; actives raise or lower the signal;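 note: endpoint acts as a background internal control marker rather than a target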
Method in brief: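 Reporter transcripts from transfected HepG2 cells are isolated after 24 h of chemical dosing, reverse-transcribed and amplified. Fragments labeled with 6-FAM are cut with HpaI and quantified by capillary electrophoresis; DMSO defines baseline.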

[4] = ATG_DR4_LXR_CIS: Attagene CIS-FACTORIAL HepG2 Assay for human Liver X Receptor (LXR), DR4 submotif (AID 2282929); conditions: HepG2 Attagene DR4 cis-reporter, mRNA transcription; actives raise or lower the signal
Method in brief: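 Measures endogenous transcription factor activity via a DR4-driven reporter transcript in human HepG2 cells. Compounds incubated 24 h; mRNA quantified by RT-PCR and capillary electrophoresis, analysed as gain or loss of signal versus DMSO.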

[5] = biological target: Aryl hydrocarbon receptor (Homo sapiens) (UniProt P35869); assay: ATG_Ahr_CIS: Attagene CIS-FACTORIAL HepG2 Assay for human Aryl Hydrocarbon Receptor (Ahr) (AID 2282930); conditions: HepG2 AhR cis-factorial reporter transcription; actives raise or lower the signal
Chain of Aryl hydrocarbon receptor (Homo sapiens) (P35869 whole entry, looked up): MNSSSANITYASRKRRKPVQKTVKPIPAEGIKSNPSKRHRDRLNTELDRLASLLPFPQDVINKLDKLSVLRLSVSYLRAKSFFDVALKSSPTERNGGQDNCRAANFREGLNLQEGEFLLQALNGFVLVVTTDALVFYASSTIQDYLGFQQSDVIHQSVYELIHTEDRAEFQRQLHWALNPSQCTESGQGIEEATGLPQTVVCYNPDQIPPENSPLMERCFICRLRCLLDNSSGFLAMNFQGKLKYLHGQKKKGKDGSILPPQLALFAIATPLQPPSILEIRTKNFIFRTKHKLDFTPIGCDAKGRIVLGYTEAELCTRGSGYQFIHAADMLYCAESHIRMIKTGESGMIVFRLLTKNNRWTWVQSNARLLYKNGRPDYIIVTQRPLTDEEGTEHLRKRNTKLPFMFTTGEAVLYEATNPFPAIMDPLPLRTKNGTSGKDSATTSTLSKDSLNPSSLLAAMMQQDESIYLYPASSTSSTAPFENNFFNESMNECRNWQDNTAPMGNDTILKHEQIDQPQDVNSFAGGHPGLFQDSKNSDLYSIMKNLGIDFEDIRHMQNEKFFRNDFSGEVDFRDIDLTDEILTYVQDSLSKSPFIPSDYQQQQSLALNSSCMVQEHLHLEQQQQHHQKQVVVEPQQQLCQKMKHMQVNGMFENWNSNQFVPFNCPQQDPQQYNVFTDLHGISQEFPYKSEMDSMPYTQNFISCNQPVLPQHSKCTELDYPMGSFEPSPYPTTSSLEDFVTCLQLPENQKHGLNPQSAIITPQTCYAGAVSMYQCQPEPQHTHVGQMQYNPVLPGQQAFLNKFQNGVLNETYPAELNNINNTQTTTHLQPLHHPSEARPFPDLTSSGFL
Method in brief: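 Read-out: reporter mRNA quantified by RT-PCR with fluorescent primer extension and capillary electrophoresis. Human HepG2 liver cells carried transfected cis-promoter reporter units and were exposed to chemical for 24 h; gain or loss fitted relative to DMSO.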

[6] = ATG_AP_1_CIS: Attagene CIS-FACTORIAL HepG2 Assay for human Activator Protein 1 (AP-1) (AID 2282931); conditions: HepG2 Attagene cis-factorial AP-1 reporter mRNA; actives raise or lower the signal
Method in brief: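 Bidirectional concentration-response fitting against DMSO controls. Underlying signal: reporter mRNA from cis-promoter constructs in transiently transfected HepG2, measured after 24 h by RT-PCR and capillary electrophoresis.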

[7] = ATG_AP_2_CIS: Attagene CIS-FACTORIAL HepG2 Assay for human Activator Protein 2 (AP-2) (AID 2282932); conditions: HepG2 AP-2 cis-reporter, Attagene transcription factor profiling; actives raise or lower the signal
Method in brief: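 Read-out: fluorescent reporter mRNA via RT-PCR and capillary electrophoresis, 24 h post-dose in transiently transfected HepG2. Endogenous factors drive cis-promoter reporters; gain or loss of signal fitted bidirectionally against DMSO.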

[8] = ATG_BRE_CIS: Attagene CIS-FACTORIAL HepG2 Assay for human Bone Morphogenetic Protein (BMP) Response Element (BRE) (AID 2282933); conditions: HepG2 BMP response element reporter, Attagene transcription factor profiling; actives raise or lower the signal
Method in brief: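 Endogenous transcription factor activity at a BMP response element was monitored in transfected HepG2 cells 24 h after dosing. Fluorescent RT-PCR products were resolved by capillary electrophoresis, and activity was fitted in both directions versus DMSO.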

[9] = biological target: Retinoic acid receptor alpha (Homo sapiens) (UniProt P10276); assay: ATG_DR5_RAR_CIS: Attagene CIS-FACTORIAL HepG2 Assay for human Retinoic Acid Receptor Alpha (RARE), DR5 submotif (AID 2282934); conditions: HepG2 Attagene cis-factorial RARE DR5 reporter, mRNA; actives raise or lower the signal;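 for AC50: reporter responds to endogenous RAR alpha beta and gamma in HepG2 not RARA alone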
Chain of Retinoic acid receptor alpha (Homo sapiens) (P10276 whole entry, looked up): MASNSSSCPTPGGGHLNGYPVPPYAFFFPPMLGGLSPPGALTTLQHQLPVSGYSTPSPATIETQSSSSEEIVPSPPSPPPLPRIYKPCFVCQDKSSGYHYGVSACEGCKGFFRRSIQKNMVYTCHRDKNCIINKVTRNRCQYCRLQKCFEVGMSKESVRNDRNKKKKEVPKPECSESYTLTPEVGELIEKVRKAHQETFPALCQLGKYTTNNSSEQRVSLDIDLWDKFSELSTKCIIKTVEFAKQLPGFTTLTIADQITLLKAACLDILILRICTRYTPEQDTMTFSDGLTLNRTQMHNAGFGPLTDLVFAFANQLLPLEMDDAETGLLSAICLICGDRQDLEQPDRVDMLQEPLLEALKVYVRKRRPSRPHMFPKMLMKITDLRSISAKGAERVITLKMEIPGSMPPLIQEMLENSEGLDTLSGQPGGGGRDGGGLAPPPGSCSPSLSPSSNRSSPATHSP
Method in brief: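 Read-out: DR5-driven reporter transcript measured by RT-PCR, 6-FAM primer extension, HpaI digest and capillary electrophoresis. Human HepG2 liver cells carry transiently transfected cis-element reporter constructs; dosing lasts 24 h. Gain or loss of signal fitted against DMSO baseline.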

[10] = biological target: Transcription factor E2F1 (Homo sapiens) (UniProt Q01094); assay: ATG_E2F_CIS: Attagene CIS-FACTORIAL HepG2 Assay for human E2F Transcription Factor 1 (AID 2282935); conditions: HepG2 Attagene cis-reporter, E2F reporter RNA transcripts; actives raise or lower the signal
Chain of Transcription factor E2F1 (Homo sapiens) (Q01094 whole entry, looked up): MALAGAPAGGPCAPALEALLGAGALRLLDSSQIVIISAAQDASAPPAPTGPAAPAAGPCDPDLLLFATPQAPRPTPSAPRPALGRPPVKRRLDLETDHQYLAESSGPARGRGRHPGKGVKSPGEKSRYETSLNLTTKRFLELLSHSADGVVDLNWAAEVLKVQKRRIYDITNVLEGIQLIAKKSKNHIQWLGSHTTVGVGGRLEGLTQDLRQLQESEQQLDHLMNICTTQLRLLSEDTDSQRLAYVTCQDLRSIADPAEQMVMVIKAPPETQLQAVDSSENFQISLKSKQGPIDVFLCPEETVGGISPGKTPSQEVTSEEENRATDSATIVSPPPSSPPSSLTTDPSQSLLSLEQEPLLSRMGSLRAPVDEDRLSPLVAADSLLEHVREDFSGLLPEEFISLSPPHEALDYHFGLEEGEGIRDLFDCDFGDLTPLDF
Method in brief: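 Transient MRTU transfection of HepG2; 24 h compound exposure; RNA → oligo(dT) RT → PCR → FAM label → HpaI cut → CE fluorescence. Gain/loss of signal fit against DMSO.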

SMILES	outcome [1]	outcome [2]	outcome [3]	outcome [4]	outcome [5]	AC50 [6]	outcome [7]	outcome [8]	outcome [9]	outcome [10]	outcome [6]	AC50 [4]	AC50 [8]	AC50 [5]	AC50 [9]	AC50 [3]	AC50 [1]	AC50 [2]
CCN(CCC#N)c1ccc(N=Nc2c(Cl)cc([N+](=O)[O-])cc2Cl)cc1	inactive	inactive	inactive	inactive	inactive	27 µM (active)	inactive	inactive	inactive	inactive								
Clc1nc2ccccc2s1	inactive	inactive	inactive	inactive	inactive		inactive	inactive		inactive	inactive							
CC(=O)c1ccc[nH]1	inactive	inactive	inactive	inactive	inactive		inactive	inactive	inactive	inactive	inactive							
C/C=C\C/C=C/CCCCCCCCOC(C)=O	inactive	inactive	inactive		inactive	134 µM (active)	inactive		inactive	inactive		122 µM (active)	67.9 µM (active)					
COc1c2ccoc2cc2oc(=O)ccc12	inactive	inactive	inactive	inactive	inactive		inactive	inactive	inactive	inactive	inactive							
NCCCN1CCN(CCCN)CC1	inactive	inactive	inactive	inactive	inactive		inactive	inactive	inactive	inactive	inactive							
N#CCc1ccc(Cl)cc1Cl	inactive	inactive	inactive	inactive			inactive	inactive	inactive	inactive	inactive			18.6 µM (active)				
Cc1c(C)c([N+](=O)[O-])c(C(C)(C)C)c([N+](=O)[O-])c1C	inactive	inactive	inactive	inactive	inactive		inactive	inactive		inactive	inactive				5.92 µM (active)			
OCCc1ccncc1	inactive	inactive	inactive	inactive	inactive		inactive	inactive		inactive	inactive							
CCN(Cc1cccc(S(=O)(=O)O)c1)c1ccc(C(=C2C=CC(=[N+](CC)Cc3cccc(S(=O)(=O)[O-])c3)C=C2)c2ccccc2)cc1	inactive	inactive	inactive	inactive			inactive	inactive	inactive	inactive	inactive			51.2 µM (active)				
COC(=O)c1sccc1S(N)(=O)=O	inactive	inactive	inactive	inactive	inactive		inactive	inactive		inactive	inactive							
C=CCOc1c(Br)cc(Br)cc1Br	inactive	inactive		inactive	inactive		inactive	inactive		inactive	inactive					35.1 µM (active)		
CC(=O)c1ccc2c(c1)CCCC2	inactive	inactive	inactive	inactive	inactive		inactive	inactive	inactive	inactive	inactive							
CCCCC(CC)COCC1CO1 (stereo not given)	inactive	inactive	inactive	inactive	inactive		inactive	inactive		inactive	inactive							
O=C(O)c1cc(Cl)cc([N+](=O)[O-])c1Cl	inactive	inactive	inactive	inactive	inactive		inactive	inactive		inactive	inactive							
[Cl][Bi]([Cl])([c]1ccccc1)([c]1ccccc1)[c]1ccccc1		inactive	inactive		inactive	5.85 µM (active)	inactive		inactive	inactive		3.07 µM (active)	6.21 µM (active)				6.38 µM (active)	
CCCCCCCC[N+](C)(CCCCCCCC)CCCCCCCC	inactive	inactive	inactive	inactive	inactive		inactive	inactive	inactive	inactive	inactive							
CCOC(=O)c1ccc(N(C)C)cc1	inactive	inactive	inactive	inactive			inactive	inactive	inactive	inactive	inactive			44.4 µM (active)				
CCCCCCCCCCC=CC#N	inactive	inactive			inactive	111 µM (active)	inactive	inactive		inactive		100 µM (active)				100 µM (active)		
C=CC(=O)OCC(Br)CBr (stereo not given)	inactive				inactive		inactive	inactive	inactive	inactive	inactive	53.4 µM (active)				100 µM (active)		180 µM (active)
COCCOCCOCCOCCOC	inactive	inactive	inactive	inactive	inactive		inactive	inactive	inactive	inactive	inactive							
CCCCCCCCc1ccc(Nc2ccc(CCCCCCCC)cc2)cc1	inactive	inactive	inactive	inactive	inactive		inactive	inactive	inactive	inactive	inactive							
O=[N+]([O-])C1(Br)COCOC1		inactive	inactive	inactive	inactive		inactive			inactive	inactive		33.4 µM (active)				53.6 µM (active)	
C1=Cc2ccccc2C1	inactive	inactive	inactive	inactive			inactive	inactive		inactive	inactive			5.55 µM (active)				
CCOC(F)(F)C(F)(F)C(F)(F)C(F)(F)F	inactive	inactive	inactive	inactive	inactive		inactive	inactive		inactive	inactive							
O=C(/C=C/C=C/c1ccc2c(c1)OCO2)N1CCCCC1	inactive	inactive	inactive		inactive		inactive		inactive	inactive	inactive	72.6 µM (active)	176 µM (active)					

SMILES	outcome [1]	outcome [2]	outcome [3]	outcome [4]	outcome [5]	AC50 [6]	outcome [7]	outcome [8]	outcome [9]	outcome [10]	outcome [6]	AC50 [4]	AC50 [8]	AC50 [5]	AC50 [9]	AC50 [3]	AC50 [1]	AC50 [2]
CCOC(=O)N1CCC(=C2c3ccc(Cl)cc3CCc3cccnc32)CC1	inactive	inactive			inactive		inactive	inactive	inactive	inactive	inactive	9.1 µM (active)				7.56 µM (active)		
C=C(C)[C@H]1CC=C(C)CC1	inactive	inactive	inactive	inactive	inactive		inactive	inactive		inactive	inactive							
CC(C)c1ccc2cc(C(C)C)ccc2c1				inactive		55.8 µM (active)	inactive	inactive		inactive				135 µM (active)		45.5 µM (active)	62 µM (active)	64.6 µM (active)
NC(CO)(CO)CO	inactive	inactive	inactive	inactive	inactive		inactive	inactive	inactive	inactive	inactive							
CCCCCCCCCCc1ccccc1	inactive	inactive	inactive	inactive	inactive		inactive	inactive		inactive	inactive							
ON(Cc1ccccc1)Cc1ccccc1	inactive	inactive	inactive	inactive	inactive		inactive	inactive	inactive	inactive	inactive							
CC(C)c1ccc2c(C(C)C)cc(C(C)C)c(S(=O)(=O)O)c2c1	inactive	inactive	inactive	inactive	inactive		inactive	inactive	inactive	inactive	inactive							
CC(=O)OCCC1CCCCC1	inactive	inactive	inactive	inactive	inactive		inactive	inactive	inactive	inactive	inactive							
Cc1cccc(N)n1	inactive	inactive	inactive	inactive	inactive		inactive	inactive		inactive	inactive							
CC1=NN(c2cc(S(=O)(=O)O)ccc2Cl)C(=O)C1N=Nc1ccccc1 (stereo not given)	inactive	inactive	inactive	inactive			inactive	inactive		inactive	inactive			0.541 µM (active)				
Cc1cc(C)c(C(=O)O)c(C)c1	inactive	inactive	inactive	inactive	inactive		inactive	inactive	inactive	inactive	inactive							
O=C(O)Cc1c(Cl)ccc(Cl)c1Cl	inactive	inactive	inactive	inactive	inactive		inactive	inactive		inactive	inactive							
O=Cc1ccc(CO)o1	inactive	inactive	inactive	inactive	inactive		inactive	inactive	inactive	inactive	inactive							
CC(=O)C=CC1C(C)=CCC(C)C1(C)C (stereo not given)	inactive	inactive	inactive	inactive	inactive		inactive	inactive		inactive	inactive							
COC(=O)/C=C\C(=O)O	inactive	inactive	inactive	inactive	inactive			inactive	inactive	inactive	inactive							
Nc1ncn([C@@H]2O[C@H](CO)[C@@H](O)[C@H]2O)c(=O)n1			inactive	inactive	inactive			inactive	inactive	inactive	inactive						9.4 µM (active)	15.4 µM (active)
NC(=O)C1CO1 (stereo not given)	inactive	inactive	inactive	inactive	inactive			inactive	inactive	inactive	inactive							
O=Nc1ccc(O)cc1	inactive	inactive	inactive	inactive	inactive		inactive	inactive	inactive	inactive								
Nc1ccc(N)c(Cl)c1		inactive		inactive			inactive	inactive		inactive				1.99 µM (active)	33.4 µM (active)	9.98 µM (active)	49.6 µM (active)	
CC1(C)O[C@@H]2C[C@H]3[C@@H]4C[C@H](F)C5=CC(=O)C=C[C@]5(C)[C@@]4(F)[C@@H](O)C[C@]3(C)[C@]2(C(=O)CO)O1	inactive	inactive	inactive	inactive	inactive		inactive	inactive	inactive	inactive								
COCC(C)N (stereo not given)	inactive	inactive	inactive	inactive	inactive		inactive	inactive	inactive	inactive								
CC(C)=CCCC(C)C=O (stereo not given)	inactive	inactive	inactive	inactive	inactive		inactive	inactive	inactive	inactive								
CCCC(=O)OCc1ccccc1	inactive	inactive	inactive	inactive	inactive		inactive	inactive	inactive	inactive								
c1ccc(-c2ccccn2)nc1	inactive	inactive	inactive	inactive	inactive			inactive	inactive	inactive	inactive							
CC(C)CCCCCOC(=O)CCS	inactive	inactive	inactive	inactive	inactive			inactive			inactive							
